Measurements as given in PubChem BioAssay (NCI).
About 79,000 compounds went through this panel and 15% of them were active in at least one assay; those are over-represented in the sample as a whole. Active and inactive are the calls of the source. Rule as the data show it: active = growth inhibition above about 70%; inactive = the rest.

Experiments:
[1] = NCI Yeast Anticancer Drug Screen. Data for the rad52 strain (AID 147);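 also: 0% = growth of vehicle-treated control cultures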; settings: S. cerevisiae rad52 mutant growth inhibition, hits give high values
Outline: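 Vehicle-treated cultures served as the reference for growth inhibition of compound-exposed yeast bearing a DNA repair mutation.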

[2] = NCI Yeast Anticancer Drug Screen. Data for the wt1 strain (AID 149);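 also: 0% = growth of vehicle-treated wt1 cultures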; settings: S. cerevisiae wt1 strain (SPY 50644) growth inhibition, hits give high values
Outline: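 Each compound is tested on wt1 yeast and the loss of growth versus vehicle gives the inhibition value.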

[3] = NCI Yeast Anticancer Drug Screen. Data for the rad50EPP+ strain (AID 151);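 also: 0% = growth of vehicle-treated control cultures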; settings: S. cerevisiae rad50 mutant strain, hits give high values
Outline: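 In this screen, rad50EPP+ yeast were exposed to compounds. Growth inhibition was scored against vehicle-treated controls.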

[4] = NCI Yeast Anticancer Drug Screen. Data for the mgt1 strain (AID 153); settings: S. cerevisiae mgt1 mutant growth inhibition, hits give high values
Outline: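 mgt1 strain exposed; growth vs vehicle control recorded as inhibition.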

[5] = NCI Yeast Anticancer Drug Screen. Data for the rad50 strain (AID 155);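 also: 0% = growth of vehicle-only cultures of the same strain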; settings: S. cerevisiae rad50 strain growth inhibition, hits give high values
Outline: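 Vehicle-treated cultures provide the reference for the growth inhibition reported for compound-exposed, repair-deficient yeast.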

[6] = NCI Yeast Anticancer Drug Screen. Data for the mec2-1 strain (AID 157); settings: S. cerevisiae mec2-1 strain, hits give high values
Outline: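 Vehicle-treated cultures served as reference for growth inhibition of compound-exposed mec2-1 yeast.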

[7] = NCI Yeast Anticancer Drug Screen. Data for the rad14 strain (AID 159);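 also: 0% = growth of vehicle-treated control cultures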; settings: S. cerevisiae rad14 strain growth inhibition, hits give high values
Outline: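 Inhibition of growth is reported for a repair-deficient yeast mutant following compound treatment, calculated relative to cultures that received vehicle.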

[8] = NCI Yeast Anticancer Drug Screen. Data for the sgs1 mgt1 strain (AID 161);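 also: 0% = growth of cultures given vehicle only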; settings: S. cerevisiae sgs1 mgt1 strain, hits give high values
Outline: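 Mutant yeast exposed to compound; growth scored against vehicle-only wells.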

[9] = NCI Yeast Anticancer Drug Screen. Data for the CLN2oe strain (AID 163);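 also: 0% = growth of vehicle-only control cultures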; settings: S. cerevisiae CLN2oe strain, hits give high values
Outline: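 Inhibition relative to vehicle-treated yeast is reported. Cells: strain with genetic alteration in cell-cycle control, grown with compound.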

[10] = NCI Yeast Anticancer Drug Screen. Data for the cln2 rad14 strain (AID 165);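 also: 0% = growth equal to vehicle treated cultures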; settings: S. cerevisiae cln2 rad14 strain, hits give high values
Outline: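 Each compound was tested on cln2 rad14 yeast. Inhibition of growth was calculated against vehicle-exposed controls.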

[11] = NCI Yeast Anticancer Drug Screen. Data for the bub3 strain (AID 167); settings: S. cerevisiae bub3 mutant strain, hits give high values
Outline: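 Mutant yeast screening strain plus compound; vehicle-treated cultures serve as the 0% inhibition reference.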

[12] = NCI Yeast Anticancer Drug Screen. Data for the wt2 strain (AID 169); settings: S. cerevisiae wt2 strain growth inhibition, hits give high values
Outline: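 Inhibition of yeast growth was determined after compound treatment, normalised to controls receiving only vehicle.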

[13] = NCI Yeast Anticancer Drug Screen. Data for the mlh1 strain (AID 171);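 also: 0% = growth of vehicle-treated control cultures of the same strain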; settings: S. cerevisiae mlh1 strain growth inhibition, hits give high values
Outline: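 Vehicle-normalised growth inhibition of a repair- or checkpoint-altered yeast strain following compound treatment.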

[14] = NCI Yeast Anticancer Drug Screen. Data for the mlh1 rad18 strain (AID 175); settings: S. cerevisiae mlh1 rad18 strain growth inhibition, hits give high values
Outline: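 Vehicle-treated cultures served as the reference for growth inhibition in a yeast strain carrying DNA damage repair alterations exposed to each compound.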

[15] = NCI Yeast Anticancer Drug Screen. Data for the rad18 strain (AID 177); settings: S. cerevisiae rad18 mutant growth inhibition, hits give high values
Outline: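 Test articles were incubated with altered yeast defective in DNA damage repair. Results are given as inhibition of growth versus vehicle.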

[16] = NCI Yeast Anticancer Drug Screen. Data for the sgs1 strain (AID 173);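 also: 0% = growth of vehicle-only control cultures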; settings: S. cerevisiae sgs1 mutant, hits give high values
Outline: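 Screen format: yeast with repair or checkpoint alterations, compound exposure, growth read relative to vehicle.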

[17] = at 5.0 µM (retest, dose inferred, filed as 0.5)
[18] = at 50.0 µM (retest, dose inferred, filed as 5.0)

Measured: growth inhibition

C=CCC1=C(C)C(OC(=O)/C=C/c2ccccc2)CC1=O (stereo unspecified)
active: [11]; [18] 79%
inactive: [1]; at 1.2 µM -4% | [1]; at 3.7 µM 0% | [1]; at 11.0 µM 2% | [1]; at 33.0 µM 5% | [1]; at 100.0 µM 39% | [2]; at 1.2 µM -2% | [2]; at 3.7 µM -5% | [2]; at 11.0 µM -5% | [2]; at 33.0 µM -2% | [2]; at 100.0 µM -3% | [3]; at 1.2 µM -1% | [3]; at 3.7 µM 0% | [3]; at 11.0 µM 6% | [3]; at 33.0 µM 7% | [3]; at 100.0 µM 15% | [4]; at 1.2 µM -6% | [4]; at 3.7 µM -2% | [4]; at 11.0 µM -1% | [4]; at 33.0 µM 2% | [4]; at 100.0 µM 29% | [5]; at 1.2 µM 2% | [5]; at 3.7 µM 1% | [5]; [17] 10% | [5]; at 11.0 µM 2% | [5]; at 33.0 µM 8% | [5]; [18] 19% | [5]; at 50.0 µM 2.25% | [5]; at 100.0 µM 39% | [6]; at 1.2 µM -4% | [6]; at 3.7 µM -4% | [6]; [17] -11% | [6]; at 11.0 µM -4% | [6]; at 33.0 µM 0% | [6]; [18] -18% | [6]; at 50.0 µM 5.6% | [6]; at 100.0 µM 7% | [7]; at 1.2 µM 1% | [7]; at 3.7 µM 2% | [7]; at 11.0 µM 4% | [7]; at 33.0 µM 5% | [7]; at 100.0 µM 18% | [8]; [17] 23% | [8]; [18] 39% | [8]; at 50.0 µM 19.4% | [9]; at 1.2 µM 2% | [9]; at 3.7 µM 2% | [9]; at 11.0 µM 5% | [9]; at 33.0 µM 15% | [9]; at 100.0 µM 28% | [10]; [17] 17% | [10]; [18] 36% | [10]; at 50.0 µM 33.5% | [11]; at 1.2 µM 7% | [11]; at 3.7 µM 20% | [11]; [17] 25% | [11]; at 11.0 µM 33% | [11]; at 33.0 µM 36% | [11]; at 50.0 µM 40.6% | [11]; at 100.0 µM 47% | [12]; at 1.2 µM -10% | [12]; at 3.7 µM -11% | [12]; at 11.0 µM -8% | [12]; at 33.0 µM -5% | [12]; at 100.0 µM 12% | [13]; at 1.2 µM -3% | [13]; at 3.7 µM -2% | [13]; at 11.0 µM -2% | [13]; at 33.0 µM 3% | [13]; at 100.0 µM 42% | [14]; [17] 15% | [14]; [18] 59% | [14]; at 50.0 µM 5.85% | [15]; at 1.2 µM -5% | [15]; at 3.7 µM 0% | [15]; at 11.0 µM -1% | [15]; at 33.0 µM 5% | [15]; at 100.0 µM 31%

Cc1[nH]c2ccccc2c1C(c1ccc(N)cc1)c1c(C)[nH]c2ccccc12
inactive: [1]; at 1.2 µM 3% | [1]; at 3.7 µM 3% | [1]; at 11.0 µM -6% | [1]; at 33.0 µM -1% | [1]; at 100.0 µM 41% | [2]; at 1.2 µM -2% | [2]; at 3.7 µM -1% | [2]; at 11.0 µM -2% | [2]; at 33.0 µM -1% | [2]; at 100.0 µM 45% | [3]; at 1.2 µM 4% | [3]; at 3.7 µM -4% | [3]; at 11.0 µM -4% | [3]; at 33.0 µM -2% | [3]; at 100.0 µM -8% | [4]; at 1.2 µM -3% | [4]; at 3.7 µM 0% | [4]; at 11.0 µM 0% | [4]; at 33.0 µM 0% | [4]; at 100.0 µM 48% | [5]; at 1.2 µM 6% | [5]; at 3.7 µM 3% | [5]; [17] 0% | [5]; at 11.0 µM -5% | [5]; at 33.0 µM 1% | [5]; at 100.0 µM 40% | [6]; at 1.2 µM -1% | [6]; at 3.7 µM -1% | [6]; [17] 4% | [6]; at 11.0 µM -1% | [6]; at 33.0 µM -1% | [6]; at 100.0 µM 45% | [7]; at 1.2 µM 5% | [7]; at 3.7 µM 0% | [7]; at 11.0 µM 0% | [7]; at 33.0 µM 6% | [7]; at 100.0 µM 50% | [8]; [17] 8% | [9]; at 1.2 µM -1% | [9]; at 3.7 µM -3% | [9]; at 11.0 µM -6% | [9]; at 33.0 µM 0% | [9]; at 100.0 µM 25% | [10]; [17] 4% | [10]; [18] 45% | [10]; at 50.0 µM 39% | [11]; at 1.2 µM -3% | [11]; at 3.7 µM -3% | [11]; [17] 0% | [11]; at 11.0 µM -6% | [11]; at 33.0 µM -5% | [11]; at 100.0 µM 38% | [12]; at 1.2 µM -2% | [12]; at 3.7 µM -11% | [12]; at 11.0 µM -10% | [12]; at 33.0 µM -1% | [12]; at 100.0 µM 47% | [13]; at 1.2 µM 1% | [13]; at 3.7 µM -1% | [13]; at 11.0 µM -2% | [13]; at 33.0 µM 0% | [13]; at 100.0 µM 50% | [16]; at 1.2 µM -12% | [16]; at 3.7 µM -14% | [16]; at 11.0 µM -19% | [16]; at 33.0 µM -5% | [16]; at 100.0 µM 62% | [14]; [17] 6% | [15]; at 1.2 µM 4% | [15]; at 3.7 µM 4% | [15]; at 11.0 µM -1% | [15]; at 33.0 µM 0% | [15]; at 100.0 µM 47%
active: [5]; [18] 90% | [5]; at 50.0 µM 95.3% | [6]; [18] 94% | [6]; at 50.0 µM 96.4% | [8]; [18] 96% | [8]; at 50.0 µM 98.2% | [11]; [18] 85% | [11]; at 50.0 µM 98.4% | [14]; [18] 96% | [14]; at 50.0 µM 98.5%
